The record followed here is PubChem BioAssay (NCI).

Molecules are shown by their SMILES. Compounds without any hit were thinned out: in the full panel of roughly 83,000, 20% have a hit.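 For each line, cells grew in 96-well plates with the test compound present at a single concentration for 48 hours.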 The source made the active and inactive calls.

In this assay the test system is HS 578T breast. The experiment in a line: NCI-60 one-dose screen, 48 h (100 = growth as untreated, 0 = no growth, -100 = all killed). As to conditions: 10 µM unless noted. As to the method:
Growth inhibition of the HS 578T human tumor cell line is measured as a screen for anti-cancer activity. Cells are grown in 96 well plates and exposed to the test compound for 48 hours. Compounds are tested at a single concentration, which is 10^-5 M for most compounds. The reported endpoint is percent growth (GI% or GIPRCNT), where numbers from 0 - 100% represent growth inhibition, and numbers from -100% - 0 represent cell death. For example, a value of 40 represents 60% growth inhibition. A value of 0 means no net growth occurred over the course of the experiment. A value of -40 indicates 40% of cells at the beginning of the experiment died by the end of the experiment. A value of -100 means all cells are dead at the end of the experiment.
NCI-60 Human Tumor Cell Lines Screen was performed using the standard one-dose NCI protocol, which is described in more detail at https://dtp.cancer.gov/discovery_development/nci-60/default.htm.
Compounds with GIPRCNT values below 10 were considered active. Activity score was based on GIPRCNT using the following formula: […]
Score is 0 for GIPRCNT values of 100 or above, 50 for GIPRCNT values of 0, and 100 for GIPRCNT values of -100.
Turning to `C=C1C(=O)O[C@@H]2C[C@@H](C)/C=C\C(=O)[C@](C)(OC(C)=O)C[C@H](OC(=O)/C(C)=C\C)[C@@H]12`, the growth is 19.1% (inactive).

As to `C#C[C@]1(O)CC[C@H]2[C@@H]3CC=C4c5sc(C6CCOCC6)nc5CC[C@]4(C)[C@H]3CC[C@@]21C`, the growth was 66.9% (inactive).

Regarding `O=C(NCCCCCCNC(=O)c1c2c(nc3ccccc13)-c1cccnc1SC2)c1c2c(nc3ccccc13)-c1cccnc1SC2`, the growth was 83.2% (inactive).

Turning to `COc1ccc(/C=C/C(=O)c2nnn(-c3ccc(Br)cc3)c2C)cc1OC`, the growth is 92.5% (inactive).

As for `COc1cc(C2CC(c3ccc(Nc4nc(NCCO)nc(Nc5ccc(Cl)cc5)n4)cc3)=Nc3c(N)nc(N)nc3N2)cc(OC)c1OC` (stereo not given), the growth was 35% (inactive).

In the case of `C#CCOc1ccc(C(Nc2ccc(Cl)cc2)c2nnnn2C2CCCCC2)cc1` (stereo not given), the growth was 79.9% (inactive).

Take `Oc1ccccc1-c1nnc(SCc2ccc(O)c3ncccc23)n1-c1ccccc1`: the growth is 21.3% (inactive).

Regarding `CCOC(=O)c1c(NCC(=O)Nc2ccc(Br)cc2)sc2c1CCCC2`, the growth is 57.5% (inactive).

Consider `CC(c1ccccc1)N1C(=O)/C(=C/c2csc(C#N)n2)SC1=S` (stereo not given), for which the growth was 103% (inactive).

`N=c1c2cc(-c3ccccc3)oc2ncn1/N=C/c1ccccc1`: the growth is 91.3% (inactive).

As for `C=C1C(=O)O[C@@H]2C[C@@H](C)CCC(=O)[C@](C)(OC(C)=O)C[C@H](OC(=O)/C(C)=C\C)[C@@H]12`, the growth was 101% (inactive).

With `COc1cc2c3c(n(CCCNC4CCCCC4)c(=O)c2cc1OC)-c1cc2c(cc1C3=O)OCO2`, the growth was 90.5% (inactive).

With `CN1CCN(c2ccc(C(=O)Nc3cccc(-c4cn(-c5ccc(S(N)(=O)=O)cc5)nn4)c3)cc2C(F)(F)F)CC1`, the growth is 71% (inactive).

Regarding `CNC(=O)c1cc(Oc2ccc3nc(NC(=O)c4ccc(CN5CCCN(C)CC5)c(C(F)(F)F)c4)sc3c2)ccn1`, the growth was -1.04% (active).

Take `NS(=O)(=O)c1ccc(Nc2nc(N/N=C/c3ccc([N+](=O)[O-])cc3)nc(Nc3ccccc3)n2)cc1`: the growth was 53.5% (inactive).

With `O=S(=O)(Nc1cc(Cl)c(F)c(Cl)c1)c1ccc(-c2cnc(C3CC3)o2)cc1`, the growth is 30.5% (inactive).

Take `C#C[C@]1(O)CC[C@H]2[C@@H]3CC=C4c5sc(-c6cccc(F)c6)nc5CC[C@]4(C)[C@H]3CC[C@@]21C`: the growth was 68.7% (inactive).

`NS(=O)(=O)c1ccc(-n2cc(CC=O)nn2)cc1`: the growth was 104% (inactive).

On to `O=S(=O)(Nc1ccc(-c2nc(-c3cccc(O)c3)c(-c3ccnc(Br)c3)[nH]2)cc1)c1ccccc1`, for which the growth was -0.856% (active).

As to `COc1c([C@@H](CC(C)C)OC(C)=O)ccc2c1C(=O)OCc1cc(C)cc(O)c1O2`, the growth is 45.9% (inactive).

`O=C1c2c(O)cc(O)cc2O[C@@H](c2ccc(O)cc2)[C@@H]1c1c(O)cc(O)c2c(=O)cc(-c3ccc(O)c(O)c3)oc12`: the growth was 102% (inactive).

With `C(=C(\C1=NCCN1)n1cnc2ccccc21)/c1cccc2ccccc12`, the growth was 92.9% (inactive).

In the case of `COc1ccc([C@H]2[C@H](O)C(=O)N2c2cc(OC)c(OC)c(OC)c2)cc1`, the growth was 16.6% (inactive).

In the case of `COCCC[C@H]1O[C@@](O)([C@H](C)[C@@H]2CC(OC)C(O)/C=C(C)/C=C(C)/C=C(\C)C(OC3O[C@@H](C)[C@H](O)C(O)[C@@H]3O)C(C)/C=C(C)/C=C(OC)/C=C(\C)C(=O)O2)C(OC)C(O)[C@]1(C)O[C@H]1C[C@@H](O)[C@H](O[C@H]2C[C@](C)(O)[C@H](O)C(C)O2)C(C)O1` (stereo not given in full), the growth is 86.1% (inactive).

In the case of `CS(=O)(=O)c1ccc(-c2nn(-c3ccccc3)cc2/C=C/C(=O)c2ccc(Br)cc2)cc1`, the growth was 117% (inactive).

With `Cc1cc2nc(C(Cl)Cl)nc(-c3ccco3)n2n1`, the growth was 94% (inactive).

`CCCCCCNC(=O)Oc1ccc(/C(=C(/C)c2ccc(Cl)cc2)c2ccc(OCCN3CCCC3)cc2)cc1`: the growth is 61.1% (inactive).

With `C#CCOc1ccccc1C(Nc1ccccc1)c1nnnn1C1CCCCC1` (stereo not given), the growth is 95.2% (inactive).

For the molecule `COc1ccc(C2CC(c3ccc(Nc4nc(NCCO)nc(Nc5ccc(Cl)cc5)n4)cc3)=Nc3c(N)nc(N)nc3N2)cc1` (stereo not given), the growth was 94.9% (inactive).

As to `CCOC(=O)c1c(Nc2ccccc2)nn2c(-c3ccc(OC)c(OC)c3)ccnc12`, the growth is 49.4% (inactive).

For `CCNC(=O)Oc1ccc(/C(=C(/C)c2ccc(Cl)cc2)c2ccc(OCCN(C)C)cc2)cc1`, the growth is 80.8% (inactive).

With `O=C(Nc1cc(F)cc2cccnc12)c1cnc(N2CCOCC2)cn1`, the growth is 98.3% (inactive).

Regarding `C=CCn1c(SCC(=O)Nc2ccc(OC)cc2)nnc1-c1ccc(Cl)cc1`, the growth was 92.2% (inactive).

`Cc1ccc(-c2csc(N/N=C/c3nc4ccccc4n3C3CC3)n2)cc1`: the growth is 88.5% (inactive).

For `Cc1ccc(-n2cc(/C=C/C(=O)c3ccc(S(C)(=O)=O)cc3)c(-c3ccc(S(C)(=O)=O)cc3)n2)cc1`, the growth is 103% (inactive).

Turning to `C/C(=N\NC(=O)CSc1nc2sc3c(c2c(=O)n1-c1ccccc1)CCC(C)C3)c1ccc(Cl)cc1` (stereo not given), the growth is 61.9% (inactive).

With `CCNCCCn1c2c(c3cc(OC)c(OC)cc3c1=O)C(=O)c1cc(OC)cnc1-2`, the growth was 80.2% (inactive).

`COc1ccc2c(c1)oc1c3[nH]c4ccccc4c3c3c(c21)C(=O)N(O)C3=O`: the growth was 77.9% (inactive).

As for `Cc1cn(-c2cc(NC(=O)c3cncc(C#Cc4cnc5ccc(OCCCS(C)(=O)=O)nn45)c3)cc(C(F)(F)F)c2)cn1`, the growth was -3.18% (active).

On to `O=S(=O)(Nc1ccc(C2CC2)cc1)c1ccc(-c2cnc(C3CC3)o2)cc1`, for which the growth is 69% (inactive).
